We go through 39 molecules from PubChem BioAssay (NCATS).

Records with an inconclusive call do not appear. A number with no mark means an inactive call. Calls of active or inactive are those of the source. Calls come from the whole dose curve; as a rule, active = well fitted inhibition curve with a large enough effect; inconclusive = small, poorly fitted or top-dose-only effect; inactive = flat fitted curve, though single readings scatter.
% is set by controls: 0 for no effect and ±100 for the full control effect; potency is the fitted concentration of half-maximal effect.

This assay deals with CRL-7250. As to the kind of experiment: Cytotoxic Profiling of Annotated Libraries Using Quantitative High-Throughput Screening (AID 1296008). Note: nearly all actives have a fitted effect of over 60% in size. The settings on record: Five cell lines viability, CellTiter-Glo ATP luminescence, 48-72 h; max response: hits give low values. The procedure, abridged:
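Cells exposed to compounds for 48 or 72 hr at 37 degrees Celsius. Viability read as ATP-coupled luminescence with CellTiter-Glo after 10 min at room temperature.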
(In general: ATP-based viability assays read luminescence as a measure of living cells.)
Regarding `CC1OC(OC2CCC3(C)C(CCC4(C)C3CC=C3C5CC(C)(C)CCC5(C(=O)OC5OC(CO)C(O)C(O)C5O)CCC34C(=O)O)C2(C)C)C(O)C(O)C1O` (centres undefined), the call was inactive.

As to `COC1C(=O)CCC2(CO2)C1(O)C1(C)OC1CC=C(C)C` (centres undefined), the max response was -21.3%.

With `CC(C)(C)NCCCNC(=O)c1cccc(Br)c1`, the outcome was inactive.

As to `CC(=O)/C=C/[C@H]1[C@](C)(O)[C@@H](O)[C@H](OC(C)=O)C2C(C)(C)CCC[C@@]21C` (some centres undefined), the max response is 4.5%.

For `C=C1C(OC(C)=O)CCC2(C)CC3(OC)OC(=O)C(C)=C3CC12` (centres undefined), the max response was -3.85%.

Take `Cc1cc(OCc2nnc(SC3CCCC3)n2-c2cccnc2)ccc1-c1ccc(S(C)(=O)=O)cc1`: the Potency is 0.411 µM (active).

Turning to `CC(/C=C/C1=CC2=CC(=O)C(C)(O)C(O)C2=CO1)=C\C(C)CCO` (centres undefined), the max response is -1.14%.

For `C[C@]1(CO)CCC[C@]2(C)C3=C(CCC12)COC3` (some centres undefined), the max response was -5.66%.

Take `C=C(C(=O)O)C1CC2=C(C)CCCC2(C)C[C@@H]1O` (some centres undefined): the outcome was inactive.

Regarding `CCn1c(=O)c(-c2ccn[nH]2)cc2c(C)nc(N)nc21`, the Potency was 2.31 µM (active).

In the case of `C=C[C@H]1C(O[C@@H]2O[C@H](CO)[C@@H](O)[C@H](O)[C@H]2O)OC=C2C(=O)N3CCc4c([nH]c5ccccc45)[C@H]3C[C@H]21` (some centres undefined), the molecule was called inactive.

For `C[C@@H]1C[C@@H]([C@@H](O)C(C)(C)O)O[C@H]2C[C@@]3(C)C(=C12)C[C@H](O)[C@H]1[C@@]2(C)CCC(=O)C(C)(C)C2CC[C@@]13C` (some centres undefined), the max response is 0.566%.

For the molecule `C[C@@H]1O[C@@H](O[C@@H]2[C@@H](O[C@@H]3O[C@@H](C)[C@H](O[C@@H]4OC[C@H](O)[C@H](O[C@@H]5OC[C@@H](O)[C@H](O)[C@H]5O)[C@H]4O)[C@@H](O[C@@H]4OC[C@](O)(CO)[C@H]4O)[C@H]3O)[C@H](OC(=O)[C@]34CCC(C)(C)C[C@H]3C3=CCC5[C@@]6(C)C[C@H](O)[C@H](O[C@@H]7O[C@H](CO[C@@H]8OC[C@H](O)[C@H](O)[C@H]8O)[C@@H](O)[C@H](O)[C@H]7O)C(C)(C)C6CC[C@@]5(C)[C@]3(C)C[C@H]4O)OC[C@H]2O)[C@H](O)[C@H](O)[C@H]1O` (some centres undefined), the call was inactive.

`CC1(C)CCCC2(C)C1C(O)C=C(CO)C2(O)CO` (centres undefined): the molecule was classed as inactive.

For the molecule `CCOc1ccc(S(=O)(=O)n2c(C)nc3ccccc32)cc1`, the max response was -1.87%.

Regarding `CC1(C)CC[C@@]2(C(=O)O[C@@H]3O[C@H](CO)[C@@H](O)[C@H](O)[C@H]3O)C(C1)C1=CCC3[C@@]4(C)CC[C@@H](O[C@@H]5O[C@H](C(=O)O)[C@@H](O[C@@H]6OC[C@@H](O)[C@H](O)[C@H]6O)[C@H](O[C@@H]6OC[C@](O)(CO)[C@H]6O)[C@H]5O)C(C)(C)C4CC[C@@]3(C)[C@]1(C)C[C@H]2O` (some centres undefined), the molecule was classed as inactive.

For the molecule `CC/C=C\CC1C(=O)C=CC1(CCCCCCCC(=O)O)OC(C)=O` (centres undefined), the max response was -0.322%.

Take `COc1cc(/C=C/C(=O)O[C@H]2[C@H](O)[C@@H](CO)O[C@@]2(CO)O[C@H]2O[C@H](CO)[C@@H](O)[C@H](O)[C@H]2O)ccc1O`: the max response was 3.83%.

On to `CC(C)(O[C@@H]1O[C@H](CO)[C@@H](O)[C@H](O)[C@H]1O)C(OC(=O)/C=C\c1ccc(O)cc1)C(=O)OCc1ccc(O[C@@H]2O[C@H](CO)[C@@H](O)[C@H](O)[C@H]2O)cc1` (some centres undefined), for which the max response is -12.2%.

As to `CC1CCC2C(C)(C)[C@@H](O)CC[C@]2(C)C12Cc1c(O)cc3c(c1O2)CN(C(CCC(=O)O)C(=O)O)C3=O` (some centres undefined), the max response was -1.01%.

`C/C=C/C=C/C(=O)N1CC[C@]23c4ccccc4N[C@H]4N(C)c5cccc6c5[C@@]42CCN([C@H]6C2OC2(C)C)[C@H]13` (some centres undefined): the max response is -2.8%.

As to `C/C=C/C=C/[C@@H]1O[C@](O)([C@H](CC)C(=O)NC/C=C/C=C(\C)[C@@H](OC)[C@@H](C)C2OC(/C=C/C=C/C=C(\C)C(=O)c3c(O)cc[nH]c3=O)[C@H](O)[C@@H]2O)[C@H](O)[C@H](O)C1(C)C` (some centres undefined), the max response was 2.59%.

Regarding `CCC(C)C(=O)OC1CC(C)C=C2C=CC(C)C(CCC(O)CC(O)CC(=O)O)C21` (centres undefined), the Potency is 7.09 µM (active).

For `O=C(O)c1cc(-c2c(-c3ccccc3)nn3ccccc23)n[nH]c1=O`, the call was inactive.

As for `O=C(CN1C(=O)C2(CCCC2)NCC1c1cc(F)cc(F)c1)Nc1ccc2c(c1)CC1(C2)C(=O)Nc2ncccc21` (centres undefined), the molecule was classed as inactive.

As for `Cc1cc(C)nc(NS(=O)(=O)c2ccc(NC(=S)NC(=O)COc3ccc(Br)cc3Cl)cc2)n1`, the max response was 3.21%.

For `C=C(C(=O)O)C1CCC2(C)CCC(O)C(C)(O)C2C1` (centres undefined), the max response was -18%.

Regarding `CC1(C)CC[C@]2(C(=O)O[C@@H]3O[C@H](CO)[C@@H](O)[C@H](O)[C@H]3O)CC[C@]3(C)C(=CCC4[C@@]5(C)C[C@@H](O)[C@H](O)C(C)(C)C5CC[C@]43C)C2[C@@H]1O` (some centres undefined), the max response was 0.543%.

Regarding `CCOC(=O)Nc1cc(-c2ccc(C)c(NS(C)(=O)=O)c2)nn2c(C)nnc12`, the Potency is 7.31 µM (active).

Turning to `O=C(c1ccc2nccnc2c1)N1CCCCC1`, the max response was -4.12%.

As for `COc1cc(C(=O)NC2CCN(C)CC2)ccc1Nc1ncc2c(n1)N(C1CCCC1)CC(F)(F)C(=O)N2C`, the Potency is 2.31 µM (active).

For `C/C(=C\C=C\C(C)C1CCC2(C)C3CCC4C(C)(C)C(=O)CCC45CC35CCC12C)C(=O)O` (centres undefined), the max response was -5.15%.

For the molecule `Cc1cc(OCc2nc(-c3ccccc3Cl)cs2)ccc1OCC(=O)O`, the max response was -3.46%.

Turning to `CCc1cnn2c(NCc3ccc[n+]([O-])c3)cc(N3CCCCC3CCO)nc12` (centres undefined), the Potency is 0.0046 µM (active).

With `OC[C@H]1O[C@@H](OCCc2ccccc2)[C@H](O[C@@H]2OC[C@](O)(CO)[C@H]2O)[C@@H](O)[C@@H]1O`, the max response is -6.82%.

For `CCOCc1nc2c(N)nc3ccccc3c2n1CC(C)(C)O`, the max response is -6.16%.

With `CC(=O)OC1C(O)C2C(C)C3=CC(=O)OC3(O)CC2C2(C)CCCC(C)(CO)C12` (centres undefined), the result was inactive.

As for `C=C(C(=O)O)C1CCC2(C)CCC(O)C(=C)C2C1` (centres undefined), the max response was -9.49%.

In the case of `CC(=O)C1=CCC2C3CCC4CC(O[C@@H]5O[C@H](CO)[C@@H](O[C@@H]6O[C@@H](C)[C@H](O)[C@@H](O)[C@H]6O)[C@H](O)[C@H]5O[C@@H]5O[C@H](CO)[C@@H](O)[C@H](O)[C@H]5O)CCC4(C)C3CCC12C` (some centres undefined), the max response is -10.3%.
